# Experimental data as given in PubChem BioAssay AID602241 (Southern Research Specialized Biocontainment Screening …, 2012).
# Potency and affinity values are given separately. Active and inactive are the calls of the source. Where a call stands in place of a potency, no number is given. The rule behind the calls is not given here.
# Assay: Confirmatory cell based cytopathic effect inhibition, VEEV TC 83 infected cells (AID 602241)
# Settings: series mostly up to 50 µM
row,SMILES,outcome
1,O=C(Oc1ccc2ccccc2c1Br)N1CCCCCC1,inactive
2,O=c1c2cc([N+](=O)[O-])ccc2nc(CN2CCN(c3ccccc3)CC2)n1-c1ccccc1F,inactive
